In the library only some 11% were active in any assay of this set; here they are far more common.
L3MBTL1 block: inhibitors of human L3MBTL1; AlphaScreen L3MBTL1–H3K9me1 peptide binding; Potency, µM (titrated, usually from 57.1 µM), for the others: top-dose activity, negative = inhibition, usual class: inhibitors; Q9Y468; actives 0.66% (n = 230,000); further: potency means the concentration at half of the fitted maximal effect; on the % scale 0 is the no-effect control and ±100 the full control effect; nearly all actives have a fitted effect of over 60% in size
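L3MBTL1 (50 nM) pre-complexed 30 min with biotinylated H3(1-15)K9me1 peptide (75 nM), then compounds added for 30 min at room temperature; AlphaScreen streptavidin donor/nickel chelate acceptor beads (10 ug/mL final) read after 30 min dark incubation.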
BAZ2B inh: blocks human BAZ2B | Q9UIF8 | AlphaScreen BAZ2B-H3K14Ac peptide displacement | Potency, µM (top dose mostly 114 µM), for the others: at the top dose activity change, negative = inhibition, usual class: inhibitors | actives 4.4% (n = 360,000) | AID 504333; further: potency means the concentration at half of the fitted maximal effect; on the % scale 0 is the no-effect control and ±100 the full control effect; nearly all actives have a fitted effect of over 60% in size
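BAZ2B (50 nM) with biotin-H3(5-23)K14Ac peptide (50 nM) in PBS pH 7.4, 0.01% Tween-20, preformed 30 min, then compound 30 min at room temperature; top concentration 110uM. AlphaScreen streptavidin donor/nickel chelate acceptor beads (10 ug/mL final), 20 min dark, signal read.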
JMJD2A Tudor: blocks the human JMJD2A Tudor domain. O75164. AlphaScreen JMJD2A-Tudor / H3K4me3 peptide binding. Potency, µM (titrated, usually from 114 µM), inactives show top-dose activity change, negative = inhibition, actives largely listed as inhibitors. actives 4.4% (n = 390,000). AID 504339; further: potency means the concentration at half of the fitted maximal effect; on the % scale 0 is the no-effect control and ±100 the full control effect; nearly all actives have a fitted effect of over 50% in size
PI5P4K alpha inh: PI5P4K alpha (human) kinase inhibition; P48426; PI5P4Kalpha enzyme, ADP-Glo luminescence, 60 min; active compounds read low; max response, %; actives 1.2% (n = 330,000); AID 652105; active means max response of -50% or lower; inconclusive means between -30% and -50%; inactive means -30% or higher; further: value at the top dose of about 77 µM; on the % scale 0 is the no-effect control and ±100 the full control effect
Target sequence (P48426 whole entry, looked up): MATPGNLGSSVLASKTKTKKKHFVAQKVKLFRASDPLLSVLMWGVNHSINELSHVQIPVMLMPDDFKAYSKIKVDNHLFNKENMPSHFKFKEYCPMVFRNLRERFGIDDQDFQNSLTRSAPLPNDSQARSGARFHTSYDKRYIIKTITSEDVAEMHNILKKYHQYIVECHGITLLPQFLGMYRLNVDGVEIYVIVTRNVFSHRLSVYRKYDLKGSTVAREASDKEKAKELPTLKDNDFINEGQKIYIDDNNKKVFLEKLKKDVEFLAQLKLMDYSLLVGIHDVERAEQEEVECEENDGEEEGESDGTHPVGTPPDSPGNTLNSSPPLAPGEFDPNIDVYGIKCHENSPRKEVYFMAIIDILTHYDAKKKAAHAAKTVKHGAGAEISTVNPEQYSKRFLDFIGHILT
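Reactions run in 0.038 M HEPES pH 7.4, 0.28 mM EGTA, 0.1% CHAPS and 5% DMSO, with PI5P4Kalpha, substrate, compound and 5 microM ATP final, one hour at room temperature. Readout is ADP-Glo luminescence.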
HP1b chromo inh: blocks HP1-beta chromodomain binding to methylated histone tails. actives 0.56% (n = 390,000). AID 540317. Potency, µM (highest dose often 114 µM), for the others: top-dose activity change, negative = inhibition, most hits filed as inhibitors. P83916. AlphaScreen HP1-beta / biotin-H3K9me3 peptide binding; further: potency means the concentration at half of the fitted maximal effect; nearly all actives have a fitted effect of over 70% in size
Target sequence (P83916 whole entry, looked up): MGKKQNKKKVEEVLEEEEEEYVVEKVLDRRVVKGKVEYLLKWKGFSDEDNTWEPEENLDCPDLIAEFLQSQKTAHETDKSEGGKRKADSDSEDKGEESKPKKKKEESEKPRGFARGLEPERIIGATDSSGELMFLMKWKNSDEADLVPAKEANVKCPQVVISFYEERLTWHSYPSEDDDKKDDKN
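Compound inhibition of the preformed complex between 50 nM HP1-beta and 50 nM biotinylated H3K9me3 peptide was read by AlphaScreen. Buffer was PBS pH 7.4 with 0.01% Tween-20. Incubations ran 30 min at room temperature, with 10 ug/mL donor/acceptor beads.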
G9a inh: G9a (human) methyltransferase inhibition; actives 8.8% (n = 350,000); Potency, µM (highest dose often 102 µM), without a hit: at the highest dose activity, negative = inhibition, hits mostly inhibitors; G9a H3K9 monomethylation, AlphaScreen, 2 h; AID 504332; further: potency means the concentration at half of the fitted maximal effect; on the % scale 0 is the no-effect control and ±100 the full control effect; nearly all actives have a fitted effect of over 75% in size
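G9a (20 nM) preincubated 15 min RT with compounds, then 500 nM biotinylated H3K9 peptide and 20 uM SAM added; 2 h RT reaction. Monomethyl-H3K9 product detected by AlphaScreen with anti-H3K9me1 antibody, streptavidin donor and anti-rabbit IgG acceptor beads.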
Active calls of the source: *; ? = inconclusive; · = no result given; ! = not active in a repeat; [ ] = remark or other dose. Unless noted, the call rests on the fitted dose curve; in most records, active means well fitted inhibition curve with a large enough effect; inconclusive means small, poorly fitted or top-dose-only effect; inactive means no such curve, though single readings can be large or run the other way.

SMILES	L3MBTL1 block	BAZ2B inh	JMJD2A Tudor	PI5P4K alpha inh	HP1b chromo inh	G9a inh
COc1ccccc1NC(=O)CSc1ccc(-c2cccs2)nn1	·	1.8%	2.4%	-5.2	24.5%	?
COc1ccc(/C=C2\SC(=S)N(N3C(=O)CCC3=O)C2=O)cc1O	-29.1%	?	-12.4%	?	-7.8%	8.91µM*
COCc1nnc(NC(=O)CCc2ccccc2)s1	36.9%[11.4 µM]	-14.1%	-11.7%	-2.6	62.8%	11.2µM*
COc1ccc(NC(=O)CN2C(=O)C(C)(C)c3cc(S(=O)(=O)N4CCCCC4)ccc32)cc1Cl	·	-1.7%	-19.4%	·	19.8%[57 µM]	-4.4%[59 µM]
Cc1ccc(NC(=S)Nc2cccc(S(=O)(=O)Nc3c(C)n(C)n(-c4ccccc4)c3=O)c2)cc1	-4.8%	-19.5%	-21.4%	5.4	-2.9%	44.7µM*
CC/C(=C\C(=O)c1ccncc1)Nc1ccc(Br)cc1	·	50.1µM*	?	-4.1	?	?
Cc1ccccc1NC(=O)CCS(=O)(=O)c1ccc(Br)s1	·	?	-23.7%	-17.5	-33.4%	44.7µM*
COc1ccccc1/C=C1/C(=O)N(c2ccc([N+](=O)[O-])cc2)N=C1C	-0.7%	-36.3%	?	-0.6	-1.6%	?
Cc1ccc(OCCCSc2nc(-c3ccc(C(C)(C)C)cc3)nc3cc(=O)[nH]n23)cc1C	·	44.7µM*	25.1µM*	·	?	-0.1%[59 µM]
O=C1C=C(NCc2ccc(Cl)cc2)CC(c2ccco2)C1 (centres undefined)	-13.3%	50.1µM*	?	?	?	0.5%[59 µM]
O=c1[nH]nc(-c2cc(-c3ccccc3)nc3ccccc23)o1	·	·	·	4.2	·	·
C=CCc1ccccc1OCC(O)CN1CCN(Cc2ccc3c(c2)OCO3)CC1 (centres undefined)	-11.7%	56.2µM*	-33.3%	-14.5	9.9%	44.7µM*!
CCOC(=O)/C(=C/c1ccc(OC(=O)c2ccccc2)cc1)C(C)=O	-5.8%	4.3%	8.5%	-2.4	49.9%	44.7µM*
CCC(C)C(=O)Nc1nnc(-c2cccs2)s1 (centres undefined)	10.6%	6.8%	-11.6%	-29.5	12.9%	14.1µM*
O=C(COc1ccccc1)NC1C(=O)N2C(C(=O)O)=C(Cl)CSC12 (centres undefined)	-5.3%	79.4µM*	79.4µM*	-1.9	0.0%	35.5µM*
Cc1ccc(S(=O)(=O)c2c(Nc3ccccc3)sc(C(=O)c3ccc4c(c3)OCO4)c2N)cc1	·	-16.4%	-23.6%	·	20.3%[57 µM]	-14.4%[59 µM]
COc1ccc(NC(=O)c2c(-c3ccc(C)cc3)nnc3ccccc23)cc1Cl	·	-3.8%	-20.1%	·	-0.3%	7.5%[59 µM]
CC(=O)N1c2ccc(S(=O)(=O)N3CCCCCC3)cc2CC1C(=O)NC(C)C (centres undefined)	·	-10.3%	2.3%	·	26.6%	?
CCOc1ccc(C(=O)NCC(c2ccc3c(c2)OCO3)N2CCN(c3ccc(F)cc3)CC2)cc1 (centres undefined)	·	-12.9%	?	·	-18.8%[57 µM]	?
O=C(Nc1nnc(-c2cccs2)s1)C1CC1	-11.8%	-4.0%	-14.3%	?	15.7%	22.4µM*
CC(CC(=O)Nc1ccccc1)NCCCN1CCCC1=O (centres undefined)	·	50.1µM*	0.708µM*	1.5	79.4µM*	8.91µM*
COCCNC(=S)N(CCc1c(C)[nH]c2ccc(F)cc12)Cc1ccc(C)cc1	·	?	?	26.4	12.1%	-2.5%
Cc1cc(=O)n(Cc2cccc(Cl)c2)c2c1c(C)nn2-c1ccccc1	·	-10.5%	14.3%	·	54.8%	31.4%[59 µM]
O=[N+]([O-])c1ccc(NC(c2ccccc2)c2ccc3cccnc3c2O)cc1 (centres undefined)	·	·	?	1.6	-13.2%[57 µM]	·
CCCOc1cccc(C2c3c(oc4cc(C)c(C)cc4c3=O)C(=O)N2CCCN2CCOCC2)c1 (centres undefined)	·	-24.7%	-28.2%	·	10.7%	-21.0%[59 µM]
SMILES	L3MBTL1 block	BAZ2B inh	JMJD2A Tudor	PI5P4K alpha inh	HP1b chromo inh	G9a inh
CCOC(=O)c1sc(SC)c2c1CCC/C2=N/OC	·	4.1%	39.6%	-5.6	76.8%	63.6%
O=C(N/C(=C\c1ccco1)C(=O)N1CCC(O)CC1)c1ccccc1	·	0.6%	-10.2%	-5.8	9.6%	?
O=C(N/N=C/C=C\c1ccccc1[N+](=O)[O-])c1ccco1	5.6%	-13.4%	-23.5%	0.3	12.5%	?
COC(=O)c1sc2cccc(F)c2c1S(=O)(=O)Nc1ccc(N(C)C)cc1	·	?	?	·	-12.4%	11.2µM*
CS(=O)(=O)Nc1ccc(-c2ccc(/C=C3\SC(N)=NC3=O)o2)cc1	-6.0%	-5.3%	-29.3%	-65.0*	16.6%	?
CC1CCN(C(=O)Cn2c(=O)n(CCCCCC(=O)NCc3ccccc3Cl)c(=O)c3sccc32)CC1	·	-1.7%	-18.1%	·	33.6%	20.4%[59 µM]
COCCNC(=S)N(CCc1c(C)[nH]c2ccc(OC)cc12)Cc1ccco1	·	?	?	0.9	?	50.1µM*
O=C1Nc2ccc(Cl)cc2C(=O)C1(F)c1ccccc1 (centres undefined)	-3.0%	-4.5%	8.1%[57.1 µM]	-3.9	39.8%	-1.9%
COc1ccc(CNCc2cc(OC)ccc2OC)cc1	10.8%	56.2µM*	28.2µM*	0.4	-19.9%	12.6µM*
CCOC(=O)c1nn(-c2ccc(C)c(C)c2)c(=O)c(C#N)c1C	-7.8%	-38.1%	-26.6%	-7.5	28.9%	44.7µM*
Cc1ccc(NC(=O)Nc2c(C)n(C)n(-c3ccccc3)c2=O)cc1C	·	-16.1%	14.1µM*	?	?	-23.0%
Cc1nc2cnc(Oc3ccccc3)nc2n(C2CC2)c1=O	·	·	·	·	·	7.2%[0.501 µM]
CSc1ccccc1OCc1cc(C(=O)N(C)Cc2ccc(C)o2)no1	·	-23.9%	-28.0%	-1.5	-9.0%	50.1µM*
Cc1ccc(-c2ccccc2)n1-c1cccc(C(=O)O)c1	-9.3%	-35.4%	?	0.5	-5.9%	50.1µM*
Cc1cc2c(s1)c1cnn(Cc3ccc(-n4cncn4)cc3)c(=O)c1n2C	·	·	-23.3%	·	·	·
CCS(=O)(=O)C1=NSC2=NC(=O)/C(=C\c3ccc(OS(=O)(=O)c4ccccc4)c(OC)c3)C(=N)N21	·	50.1µM*	56.2µM*	-66.6*	-5.3%[57 µM]	39.8µM*
O=C(O)CCn1cc(/C=C2/NC(=S)N(c3ccccc3)C2=O)c(-c2ccccc2)n1	-1.3%	-37.5%	?	-15.0	1.5%	22.4µM*
Cc1nc2cnc(N(C)C)nc2n(CCC#N)c1=O	·	·	·	·	·	4.7%[0.501 µM]
Cc1ccc(CCNC(=O)C2CCCN(C(=O)c3cc4sccc4n3C)C2)cc1 (centres undefined)	-4.5%[11.4 µM]	-6.9%	-36.0%	·	-8.4%	14.2%[12.7 µM]
Cc1ccc(S(=O)(=O)c2nc(C)oc2NCc2ccccc2)cc1	-3.3%	2.7%	·	·	·	8.91µM*
CCCC(=O)Nc1ccc(N2CCN(C(=O)CCC)CC2)cc1	2.7%	-5.0%	-19.9%	·	11.2%	50.1µM*

Source: PubChem BioAssay
